These results are taken from the supplement of paper PMC6992640.

In the experiment the test system is WHIM30 (cells of a triple-negative basal-like breast cancer xenograft). Put plainly: cell viability of combination (% of vehicle); higher = less cytotoxic. The settings on record: 1 µM; 72 h; partner dose: 10 nM. The protocol:
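PDX cells were treated for 72 h with each drug at 1 µM plus carfilzomib (10 nM; 100 nM for WHIM2). Luciferase viability is expressed as percent of vehicle.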
Consider `CNCCC(Oc1ccc(C(F)(F)F)cc1)c1ccccc1.Cl` (stereo not given) [Fluoxetine HCl] + CC(C)C[C@H](NC(=O)[C@H](CCc1ccccc1)NC(=O)CN1CCOCC1)C(=O)N[C@@H](Cc1ccccc1)C(=O)N[C@@H](CC(C)C)C(=O)[C@@]1(C)CO1 [Carfilzomib], for which the “cell viability of combination” value came out at 16.3.
Next, `COCCOC(=O)C1=C(C)NC(C)=C(C(=O)OCC=Cc2ccccc2)C1c1cccc([N+](=O)[O-])c1` (stereo not given) [Cilnidipine] + CC(C)C[C@H](NC(=O)[C@H](CCc1ccccc1)NC(=O)CN1CCOCC1)C(=O)N[C@@H](Cc1ccccc1)C(=O)N[C@@H](CC(C)C)C(=O)[C@@]1(C)CO1 [Carfilzomib]: 19.2; `CCCCc1oc2ccccc2c1C(=O)c1cc(I)c(OCCN(CC)CC)c(I)c1.Cl` [Amiodarone HCl] + CC(C)C[C@H](NC(=O)[C@H](CCc1ccccc1)NC(=O)CN1CCOCC1)C(=O)N[C@@H](Cc1ccccc1)C(=O)N[C@@H](CC(C)C)C(=O)[C@@]1(C)CO1 [Carfilzomib]: 20.3; `Cc1ccc(-n2[nH]c(C)c(NN=C3C=CC=C(c4cccc(C(=O)O)c4)C3=O)c2=O)cc1C` [Eltrombopag] + CC(C)C[C@H](NC(=O)[C@H](CCc1ccccc1)NC(=O)CN1CCOCC1)C(=O)N[C@@H](Cc1ccccc1)C(=O)N[C@@H](CC(C)C)C(=O)[C@@]1(C)CO1 [Carfilzomib]: 19.8.
Next, `CC(C)N=c1cc2n(-c3ccc(Cl)cc3)c3ccccc3nc-2cc1Nc1ccc(Cl)cc1` [Clofazimine] + CC(C)C[C@H](NC(=O)[C@H](CCc1ccccc1)NC(=O)CN1CCOCC1)C(=O)N[C@@H](Cc1ccccc1)C(=O)N[C@@H](CC(C)C)C(=O)[C@@]1(C)CO1 [Carfilzomib]: 16.7; `CNCCCC12CCC(c3ccccc31)c1ccccc12.Cl` [Maprotiline HCl] + CC(C)C[C@H](NC(=O)[C@H](CCc1ccccc1)NC(=O)CN1CCOCC1)C(=O)N[C@@H](Cc1ccccc1)C(=O)N[C@@H](CC(C)C)C(=O)[C@@]1(C)CO1 [Carfilzomib]: 16; `Nc1ccn(C2OC(CO)C(O)C2O)c(=O)n1` (stereo not given) [Cytarabine] + CC(C)C[C@H](NC(=O)[C@H](CCc1ccccc1)NC(=O)CN1CCOCC1)C(=O)N[C@@H](Cc1ccccc1)C(=O)N[C@@H](CC(C)C)C(=O)[C@@]1(C)CO1 [Carfilzomib]: 19.3.
As to `Cl.Clc1ccccc1CN1CCc2sccc2C1` [Ticlopidine HCl] + CC(C)C[C@H](NC(=O)[C@H](CCc1ccccc1)NC(=O)CN1CCOCC1)C(=O)N[C@@H](Cc1ccccc1)C(=O)N[C@@H](CC(C)C)C(=O)[C@@]1(C)CO1 [Carfilzomib], the “cell viability of combination” value turned out to be 16.
Next, `CCCCCCCCOc1ccccc1C(=O)Nc1ccc(C(=O)OCC[N+](C)(CC)CC)cc1.[Br-]` [Otilonium Bromide] + CC(C)C[C@H](NC(=O)[C@H](CCc1ccccc1)NC(=O)CN1CCOCC1)C(=O)N[C@@H](Cc1ccccc1)C(=O)N[C@@H](CC(C)C)C(=O)[C@@]1(C)CO1 [Carfilzomib]: 17.7; `Clc1ccc(CSC(Cn2ccnc2)c2ccc(Cl)cc2Cl)cc1.O=[N+]([O-])O` (stereo not given) [Sulconazole Nitrate] + CC(C)C[C@H](NC(=O)[C@H](CCc1ccccc1)NC(=O)CN1CCOCC1)C(=O)N[C@@H](Cc1ccccc1)C(=O)N[C@@H](CC(C)C)C(=O)[C@@]1(C)CO1 [Carfilzomib]: 14.2; `CN1CCC(COc2cnc(-c3cccc(Cn4nc(-c5cccc(C#N)c5)ccc4=O)c3)nc2)CC1` + CC(C)C[C@H](NC(=O)[C@H](CCc1ccccc1)NC(=O)CN1CCOCC1)C(=O)N[C@@H](Cc1ccccc1)C(=O)N[C@@H](CC(C)C)C(=O)[C@@]1(C)CO1 [Carfilzomib]: 26.9.
As for `Cl.Nc1ccn(C2OC(CO)C(O)C2O)c(=O)n1` (stereo not given) [Cytarabine hydrochloride] + CC(C)C[C@H](NC(=O)[C@H](CCc1ccccc1)NC(=O)CN1CCOCC1)C(=O)N[C@@H](Cc1ccccc1)C(=O)N[C@@H](CC(C)C)C(=O)[C@@]1(C)CO1 [Carfilzomib], the “cell viability of combination” value came to 18.8.
Next, `CCOC(=O)C1=C(COCCN)NC(C)=C(C(=O)OC)C1c1ccccc1Cl` (stereo not given) [Amlodipine] + CC(C)C[C@H](NC(=O)[C@H](CCc1ccccc1)NC(=O)CN1CCOCC1)C(=O)N[C@@H](Cc1ccccc1)C(=O)N[C@@H](CC(C)C)C(=O)[C@@]1(C)CO1 [Carfilzomib]: 15.8.
Next, `CCN(CC)CCNC(=O)c1c(C)[nH]c(C=C2C(=O)Nc3ccc(F)cc32)c1C.O=C(O)CC(O)C(=O)O` [Sunitinib malate] + CC(C)C[C@H](NC(=O)[C@H](CCc1ccccc1)NC(=O)CN1CCOCC1)C(=O)N[C@@H](Cc1ccccc1)C(=O)N[C@@H](CC(C)C)C(=O)[C@@]1(C)CO1 [Carfilzomib]: 33.1.
On to `CN1CCN(c2ccc(C(=O)/N=c3\[nH][nH]c4ccc(Cc5cc(F)cc(F)c5)cc34)c(NC3CCOCC3)c2)CC1` [Entrectinib] + CC(C)C[C@H](NC(=O)[C@H](CCc1ccccc1)NC(=O)CN1CCOCC1)C(=O)N[C@@H](Cc1ccccc1)C(=O)N[C@@H](CC(C)C)C(=O)[C@@]1(C)CO1 [Carfilzomib], for which the “cell viability of combination” value stood at 10.1.
Next, `O=C(C=Cn1cnc(-c2cc(C(F)(F)F)cc(C(F)(F)F)c2)n1)NNc1cnccn1` + CC(C)C[C@H](NC(=O)[C@H](CCc1ccccc1)NC(=O)CN1CCOCC1)C(=O)N[C@@H](Cc1ccccc1)C(=O)N[C@@H](CC(C)C)C(=O)[C@@]1(C)CO1 [Carfilzomib]: 5.58; `CCOC(=O)C1=C(COCCN)NC(C)=C(C(=O)OC)C1c1ccccc1Cl.O=S(=O)(O)c1ccccc1` (stereo not given) [Amlodipine Besylate] + CC(C)C[C@H](NC(=O)[C@H](CCc1ccccc1)NC(=O)CN1CCOCC1)C(=O)N[C@@H](Cc1ccccc1)C(=O)N[C@@H](CC(C)C)C(=O)[C@@]1(C)CO1 [Carfilzomib]: 16.5; `CCc1cnn2c(NCc3ccc[n+]([O-])c3)cc(N3CCCCC3CCO)nc12` (stereo not given) + CC(C)C[C@H](NC(=O)[C@H](CCc1ccccc1)NC(=O)CN1CCOCC1)C(=O)N[C@@H](Cc1ccccc1)C(=O)N[C@@H](CC(C)C)C(=O)[C@@]1(C)CO1 [Carfilzomib]: 7.14.
Consider `C=C1C(=CC=C2CCCC3(C)C2CCC3C(C)C=CC(C)C(C)C)CC(O)CC1O` (stereo not given) [Doxercalciferol] + CC(C)C[C@H](NC(=O)[C@H](CCc1ccccc1)NC(=O)CN1CCOCC1)C(=O)N[C@@H](Cc1ccccc1)C(=O)N[C@@H](CC(C)C)C(=O)[C@@]1(C)CO1 [Carfilzomib], for which the “cell viability of combination” value was determined as 17.
Next, `O=C(O)c1cc(O)c(O)c(O)c1` [Gallic acid] + CC(C)C[C@H](NC(=O)[C@H](CCc1ccccc1)NC(=O)CN1CCOCC1)C(=O)N[C@@H](Cc1ccccc1)C(=O)N[C@@H](CC(C)C)C(=O)[C@@]1(C)CO1 [Carfilzomib]: 16.3.
